The sequences below were run on VDR:RXRa (NR concentration 270 nM, RXRa partner concentration 90 nM) (assay: PBM binding z-score (relative to random genomic background probes); higher = stronger binding; sequences stand for … in GC…GCGATTGACAGCGTAGAATGAAGG).
Experimental: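 Protein-binding microarray (Agilent 4x180K custom design, double-stranded 60-nt probes: 5' GC cap, 34-nt variable region, 24-nt constant primer region; full probe sequence given). Purified or IVT nuclear receptor:RXRα heterodimers (3:1 NR:RXRα, mostly 270:90 nM) or homodimers were incubated for 1 h in PBS with 2% milk and no ligand, then detected with Alexa488 antibodies. Fluorescence from o1-orientation probes (~5 replicates averaged) was converted to z-scores against 500 random hg19 background probes. Variable regions are seed direct-repeat (DR0–DR5) sites, all their single-nucleotide variants and half-site ablations.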

Sequence | PBM binding z-score
CCTGCTGGGCCAAGGTCATTGATCAGTCAAAGCA | 3.06
CCAGACAGGTGAGCAGGTAACTCAGCCTCGATTA | -0.287
CGAACTAGGTCAGGGACAGTGAATCTCCGCACGC | 0.457
CCATACGGGTCACGAGGTTATAGCACGACGAGCG | 5.02
AGTCAAAGTTCATCCAGGTAACGTAAGATATGCT | 5.39
CCTCCTGGGCCACGAAAGGTCATTGATTCAGTGA | 4.04
CCTACTGGGCCATCAGGTCATCGATATCAACGTT | 1.77
ATACCAAGGTGATCGTGAGGTCGTTGAAACTAAC | 3.53
AGAATGAGGTTATTATGATCAGGGAATTGCGGTC | 1.65
TGAATGAGGTTATAAGATGAGGGAACGTTGCAAA | 0.832
CGAACGGGGGCATGAGTTGATAGCAAATGCCGAT | 3.88
TCTTGTAGATGAGCAGGTTAAGAAAGCTGGCCAA | -0.0672
TCTGCTAGGTCAGTTGGACAGCTAACGAGCTGCC | -0.155
CCTTACGGGTCACTGACAGGTTATAGTATTTGGA | 3.85
ACTATTAGTTCAGACGAGGGCAACCGATAGGTTG | 2.84
TGTCAAAGTTCAACGGTAACGTAAGTATCCACAC | 4.79
GCGAGTGGGGCATCAGCAGGTTACCATAACTTAA | 0.049
TCATATAGGTCAATGCTAGGTGAAAGTCCGATCT | 2.9
TAGCCTAGGCCATTGGGCCAGTATAGTACGCATC | -0.626
GCTCGGAGGACAATGTCAGAGCTTTGTCCGTAGA | -0.573

Sequence | PBM binding z-score
TCGAGCAGGTTACCAATGGGGCATTCAGCTTTCT | 0.08
TAGCCTAGGTCATGGTCCAGTATACCACGCGAAC | 2.14
AGTCAAAGCTCAGGACGAGGTAACGTAAAGCACG | -0.317
TAGCCTTGGTCAGATCGGGCCAGTATACGCTATA | -0.557
TAGCCTAGGTCATTGGGCCAGTATTGTACGCATC | 2.26
CTCGAAAGGTTGGTTGAGGTGAGTATACGGATAA | 0.828
CAAACTAGGTCAAAGATCAAAGTCGAGCCAACCA | 2.52
TATACAGGGTCAAAGGCCAGAGCACGAATGTCGA | 4.37
GCAGACAGGTGAAAGGCAGGTAACTCAGGGTGGC | -0.303
CAAACTAGGTCACGAAATGTCAAAGTCGAATGAC | 3.47
TCTTGTAGATCAATAGAGGATAAGAAAGTGCGCT | 0.432
TCATATAGGTACTACAGGTGAAAGTCGGCATCTA | 0.876
ATCACTAGGTAACCAAGTTCAGTGAATGCCGAAC | 3.92
AATACAGAGTCACTAGGCCAGAGTAGGTACGAAT | -0.0941
AGTCAAAGTTCAGGACGAGGTAACCTAAAGCACG | 2.94
CCTGCTAGGTCATTGGTCAGCTAAAGCAGCTCGC | 2.1
TCATATAGGTAAAAGGTGAAAATCGGTGTGGTAA | 1.65
TCGAGTAGGTCAGGGGCATTCAGAATGGCGTCGA | 1.55
CTCGAAAGGTCGGTTAAGGTGAGTATACGGATAA | 2.03
AGTCTAAGTTCACTAGGTAACGTAAGATTCAGCT | 3.59

— the supplement of paper PMC6555819
